Screens (PubChem)
HIV Env fusion: HIV envelope-mediated fusion inhibition | HeLa-JRFL Env/CEM21 cell fusion, luciferase | inhibition, % at 12.3 µM | 360,000 tested, 1.1% active;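 active = mean replicate inhibition score of at least 50 and every replicate individually at or above 50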;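 note: 0% = plate neutral controls and 100% = maraviroc near 300 nM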
GalR3 antag: antagonists of human GalR3; 360,000 tested, 0.44% active; HEK293 GalR3-CNG cAMP membrane potential fluorescence; galR3 body fused to GalR1 C-terminus; O60755; inhibition, % at 3 µM;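 active = inhibition above the screen-wide average plus 3 SD, cut at about 13% in these data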;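 note: forskolin and galanin both at EC90 stimulate the cells; cAMP rise reported by CNG channel membrane potential dye signal; 0% = forskolin plus galanin with DMSO and 100% = forskolin alone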
COUP-TFII inh: inhibitors of human COUP-TFII (NR2F2). AID 686940. HEK293T NGFI-A luciferase reporter, luminescence. inhibition, % at 8.6 µM. P24468. 370,000 tested, 0.7% active;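 active = inhibition above a per-plate cutoff, mean inhibition of test wells between control levels plus 3 SD, cut at about 38% in these data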;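 note: cells cotransfected with COUP-TFII expression vector driving the NGFI-A reporter; 0% = median of COUP-TF2 test wells and 100% = reporter-only cells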
Target sequence (P24468 whole entry, looked up): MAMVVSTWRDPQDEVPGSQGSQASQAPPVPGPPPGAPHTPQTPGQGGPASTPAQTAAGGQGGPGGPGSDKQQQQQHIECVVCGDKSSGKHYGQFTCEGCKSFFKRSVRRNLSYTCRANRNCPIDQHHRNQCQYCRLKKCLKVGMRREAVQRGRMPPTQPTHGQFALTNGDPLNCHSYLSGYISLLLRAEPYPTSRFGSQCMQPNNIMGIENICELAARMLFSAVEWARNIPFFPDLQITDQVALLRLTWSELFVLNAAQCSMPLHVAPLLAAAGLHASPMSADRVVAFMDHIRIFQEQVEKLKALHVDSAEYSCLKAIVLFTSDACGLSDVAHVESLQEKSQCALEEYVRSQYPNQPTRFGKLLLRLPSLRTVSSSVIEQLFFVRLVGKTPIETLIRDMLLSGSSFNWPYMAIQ
Gli-Sufu antag: antagonists of Gli-Sufu signaling. Sufu-KO-LIGHT fibroblasts, Gli luciferase reporter luminescence. 340,000 tested, 0.74% active. inhibition, % at 5 µM;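 active = inhibition above about 55%, limit read from the data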;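 note: 0% = DMSO-treated cells and 100% = wells with medium but no cells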
aDG glyco up: alpha-DG glycosylation activation; Pro5-aDG cells, alpha-DG glycosylation AlphaScreen (IIH6); 0% Pro5, 100% B10-LARGE cell signal; activation, % at 10 µM; 360,000 tested, 0.22% active; AID 624168;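 active = activation of at least 8% versus controls, or a plate z-score of at least 8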;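 note: Pro5 are CHO cells carrying HIG-tagged alpha-DG that lacks glycosylation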
Gal4-VP16 ctr: inhibits VP16 reporter, flagging COUP-TFII antagonist hits | shares compounds with COUP-TFII inh | HEK293 Gal4-VP16 luciferase reporter, luminescence | inhibition, % at 8.5 µM | 2,500 tested, 25% active | AID 687007; in the data active = inhibition above about 13%
NR2F2 inh conf: COUP-TFII (NR2F2) inhibition, confirmation assay | shares compounds with COUP-TFII inh | HEK293 NGFI-A luciferase reporter, luminescence | inhibition, % at 8.5 µM | 2,500 tested, 45% active | AID 687008;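 active = mean inhibition over three repeats above a set limit taken from the earlier primary screen, cut at about 38% in these data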;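 note: 100% = cells given the luciferase reporter alone without the COUP-TF2 vector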
Starred values were filed as active, the others as inactive; [ ] = remark or other dose. Hits are enriched below; roughly 2.1% of the tested compounds scored in any of these assays.

Screening CC(C)(C)C(=O)Nc1ccc(-c2cc3cc(Cl)ccc3o2)cc1 returned HIV Env fusion -47, GalR3 antag -2, COUP-TFII inh 53*, Gli-Sufu antag 1, aDG glyco up 0, Gal4-VP16 ctr -154 and NR2F2 inh conf -22.
`CCN(CC)S(=O)(=O)c1cc(C(=O)Nc2ccncc2)ccc1Cl` gave GalR3 antag -4, COUP-TFII inh 64*, Gli-Sufu antag 12, aDG glyco up 2, Gal4-VP16 ctr -13 and NR2F2 inh conf 25.
Screening COCC#Cc1cnc2c(c1)C(=O)N([C@@H](C)CO)C[C@H](C)[C@H](CN(C)C(=O)Nc1cccc(F)c1)O2 returned HIV Env fusion 9[16.7 µM].
`C=C(C(=O)c1ccccc1)C(NC(C)(C)C)c1ccccc1` (configuration not stated) gave HIV Env fusion -7, GalR3 antag -5, COUP-TFII inh 80*, Gli-Sufu antag 35, aDG glyco up 0, Gal4-VP16 ctr 67* and NR2F2 inh conf 92*.
`COc1ccccc1S(=O)(=O)N[C@@H]1CC[C@H](CC(=O)N2CCN(C)CC2)O[C@H]1CO` gave HIV Env fusion 8[16.7 µM].
`Cc1ccc(OCCN2CCN(C(=O)CCC(=O)Nc3nnc(CC(C)C)s3)CC2)cc1` gave HIV Env fusion 18, GalR3 antag -4, COUP-TFII inh 56*, Gli-Sufu antag 7, aDG glyco up 0, Gal4-VP16 ctr 4 and NR2F2 inh conf 33.
For C[C@H]1CCCCO[C@H](CN(C)S(=O)(=O)c2cn(C)cn2)[C@@H](C)CN([C@@H](C)CO)C(=O)c2cc(NC(=O)c3ccccc3)ccc2O1 the results were HIV Env fusion 24[16.7 µM].
For COc1ccc(NC(=O)c2oc3ccccc3c2NC(=O)c2ccco2)cc1 the results were GalR3 antag -4, COUP-TFII inh 2, Gli-Sufu antag -4 and aDG glyco up 0.
`O=C(NNC(=O)c1cccc(S(=O)(=O)N2CCc3ccccc32)c1)c1ccccc1` gave HIV Env fusion 4, GalR3 antag -4, COUP-TFII inh 41*, Gli-Sufu antag 48, aDG glyco up 1, Gal4-VP16 ctr 8 and NR2F2 inh conf 34.
CC(Oc1ccc(Cl)cc1Cl)C(=O)NNC(=O)c1cccnc1 (configuration not stated) was read as HIV Env fusion 3, GalR3 antag 3, COUP-TFII inh -2, Gli-Sufu antag -5 and aDG glyco up 0.
CCN1CCN(C(c2cc3cccc(C)c3[nH]c2=O)c2nnnn2Cc2ccccc2)CC1 (configuration not stated) was read as HIV Env fusion -51, GalR3 antag -7, COUP-TFII inh -2, Gli-Sufu antag 6 and aDG glyco up 0.
Screening COc1ccc(S(=O)(=O)N2CCC(C(N)=O)(N3CCCCC3)CC2)cc1 returned HIV Env fusion 3, COUP-TFII inh 14, Gli-Sufu antag 1 and aDG glyco up 0.
Screening O=C(Nc1cc(Sc2nc3ccccc3s2)cc([N+](=O)[O-])c1)c1ccccc1 returned HIV Env fusion 18, GalR3 antag 0, COUP-TFII inh 5, Gli-Sufu antag 5 and aDG glyco up 1.
CCOC(=O)COc1ccc2c3c(c(=O)oc2c1C)CCC3 was read as HIV Env fusion -35, GalR3 antag -5, COUP-TFII inh 3, Gli-Sufu antag 11 and aDG glyco up 0.
For COc1ccc(C(=O)O/N=C(\N)c2ccccn2)cc1 the results were HIV Env fusion 70*, GalR3 antag 2, COUP-TFII inh 48*, Gli-Sufu antag -25, aDG glyco up 0, Gal4-VP16 ctr -168 and NR2F2 inh conf -104.
COCC(=O)N(C)C[C@H]1Oc2ncc(C#Cc3cccnc3)cc2C(=O)N([C@@H](C)CO)C[C@H]1C was read as HIV Env fusion -14[16.7 µM].
`O=C(NCC[C@H]1CC[C@H](NC(=O)C2CC2)[C@@H](CO)O1)Nc1ccc(C(F)(F)F)cc1` gave HIV Env fusion -3[16.7 µM].
For CC(C)(C)C1CCC(OC(=O)C[N+]2(C)CCCC2)CC1 (configuration not stated) the results were HIV Env fusion -11, GalR3 antag -9, COUP-TFII inh -6, Gli-Sufu antag 25 and aDG glyco up 0.
O=C(NNC1=Nc2ccccc2SC1)c1ccccc1F was read as HIV Env fusion -2, GalR3 antag -4, COUP-TFII inh 38*, Gli-Sufu antag -18, aDG glyco up 0, Gal4-VP16 ctr -39 and NR2F2 inh conf 9.
`COc1ccccc1NC(=O)c1cccc(S(=O)(=O)N2CCN(c3ccccc3)CC2)c1` gave GalR3 antag 2, COUP-TFII inh 42*, Gli-Sufu antag 8, aDG glyco up 0, Gal4-VP16 ctr -5 and NR2F2 inh conf 6.
For C[C@@H]1CCCCO[C@@H](CN(C)Cc2ccncc2)[C@H](C)CN([C@@H](C)CO)C(=O)c2cc(NS(=O)(=O)c3cn(C)cn3)ccc2O1 the results were HIV Env fusion 1[16.7 µM].
`CC(C)(O)C#Cc1ccc(C(=O)N2CCN(c3ccc([N+](=O)[O-])cc3)CC2)cc1` gave HIV Env fusion 2, GalR3 antag -3, COUP-TFII inh 38*, Gli-Sufu antag 25, aDG glyco up 1, Gal4-VP16 ctr 6 and NR2F2 inh conf 24.
Screening O=C(COc1ccc(Br)cc1)Nc1ccncc1 returned GalR3 antag -1, COUP-TFII inh -5, Gli-Sufu antag 7 and aDG glyco up 0.
CCCC[C@@H]1CNCCN1CCc1cc(C(F)(F)F)cc(C(F)(F)F)c1 was read as HIV Env fusion 39, GalR3 antag 0, COUP-TFII inh -19, Gli-Sufu antag -9 and aDG glyco up 1.
For O=C(C1CCCN(S(=O)(=O)c2cccc3nsnc23)C1)N1CCc2ccccc2C1 (configuration not stated) the results were GalR3 antag 1, COUP-TFII inh 41*, Gli-Sufu antag 11, aDG glyco up 0, Gal4-VP16 ctr -6 and NR2F2 inh conf 2.
Screening CC(=O)CSc1ccc(-c2nc3cc(C)c(C)cc3[nH]2)cn1 returned HIV Env fusion 51, GalR3 antag -5, COUP-TFII inh 54*, Gli-Sufu antag 24, aDG glyco up 0, Gal4-VP16 ctr 2 and NR2F2 inh conf 29.
C[C@@H]1CN([C@@H](C)CO)C(=O)c2cc(NC(=O)CCCN(C)C)ccc2O[C@H]1CN(C)Cc1ccc(Oc2ccccc2)cc1 was read as HIV Env fusion 5[16.7 µM].
Cc1ccc(CNC(=O)C(=O)NCC2OCCN2S(=O)(=O)c2ccc(Br)cc2)cc1 (configuration not stated) was read as HIV Env fusion 21, GalR3 antag -4, COUP-TFII inh 48*, Gli-Sufu antag 6, aDG glyco up 0, Gal4-VP16 ctr -2 and NR2F2 inh conf 12.
`Cc1ccc2c(c1)N(C)/C(=C/c1cccc[n+]1C)S2` gave HIV Env fusion 40, GalR3 antag -7, COUP-TFII inh 57*, Gli-Sufu antag 82*, aDG glyco up 0, Gal4-VP16 ctr 0 and NR2F2 inh conf 42*.
